Measurements reported in ChEMBL document CHEMBL3433997, “St. Jude Leishmania screening dataset” (2016).
Values joined by “and” are separate entries in the source; they are usually repeats but may differ in a detail not shown here. Equal values may be shown once.

target: Solute carrier family 2, facilitated glucose transporter member 1 (Homo sapiens) (UniProt P11166); assay: ST_JUDE_LEISH: Cytotoxicity at 2uM final concentration against transgenic Leishmania Mexicana promastigotes LmGLUT1 that are glucose transport deficient and complemented with the human glucose transporter GLUT1. Activity is measured by DNA content using SYBR green in vitro; format: functional
Sequence (P11166 whole entry): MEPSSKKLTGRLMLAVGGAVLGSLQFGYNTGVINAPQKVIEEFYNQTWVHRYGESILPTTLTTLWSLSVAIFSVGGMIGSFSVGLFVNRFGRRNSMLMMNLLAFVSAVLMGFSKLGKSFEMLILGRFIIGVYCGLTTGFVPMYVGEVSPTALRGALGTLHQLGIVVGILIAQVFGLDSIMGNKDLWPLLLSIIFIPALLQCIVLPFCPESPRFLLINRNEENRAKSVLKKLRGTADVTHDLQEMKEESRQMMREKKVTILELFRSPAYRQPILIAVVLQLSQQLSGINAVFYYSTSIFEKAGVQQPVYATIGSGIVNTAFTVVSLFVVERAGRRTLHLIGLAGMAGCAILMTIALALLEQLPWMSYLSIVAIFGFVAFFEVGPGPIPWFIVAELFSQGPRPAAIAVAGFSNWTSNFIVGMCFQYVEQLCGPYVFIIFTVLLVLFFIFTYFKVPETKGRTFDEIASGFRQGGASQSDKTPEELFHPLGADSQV

Row | SMILES | inhibition
1 | O=C(NC1CCC(CN2CCC(c3c[nH]c4ccccc34)CC2)CC1)c1ccc(-c2ccccc2[N+](=O)[O-])o1 (stereo not given) | 3.68%
2 | Cc1cc(O)cc2c(C3CCN(CC4CCC(NC(=O)/C=C/c5ccccc5Cl)CC4)CC3)c[nH]c12 (stereo not given) | 4.47%
3 | CC(Cc1ccc(NC(=O)CCCc2ccccc2)cc1)NCCc1cccc(Cl)c1 (stereo not given) | 1.2%
4 | OC(CNCc1ccccc1OC(F)F)c1cccc(C(F)(F)F)c1 (stereo not given) | 1.52%
5 | Cc1ccc(CC(C)NC[C@H](O)c2cccc(Cl)c2)cc1 (stereo not given in full) | 1.71% and 1.19%
6 | Cc1cc(C(=O)NC2CCN(CC3(c4ccc(Cl)cc4)CCC3)CC2)on1 | 0.83%
7 | O=C(C=C1c2ccccc2-c2ccccc21)NC1CCC(CN2CCC(c3c[nH]c4ccccc34)CC2)CC1 (stereo not given) | 0.2% and -2.16%
8 | CCC1=C[C@@H]2CN(C1)Cc1c([nH]c3ccccc13)[C@@](C(=O)OC)(c1cc3c(cc1OC)N(C)[C@H]1[C@@](O)(C(=O)OC)[C@H](O)[C@]4(CC)C=CCN5CC[C@]31[C@@H]54)C2 | 2.2%
9 | CCOC(C(=O)OCC1CCCN1C)(c1ccccc1)c1ccccc1 (stereo not given) | 1.35%
10 | CC(Cc1ccc(OCc2ccc(CCN(C)C)cc2)cc1)NCCc1cccc(Cl)c1 (stereo not given) | 1.8%
11 | COc1cccc(C=CC(=O)NC2CCC(CN3CCC(c4c[nH]c5ccccc45)CC3)CC2)c1OC (stereo not given) | 1.83%
12 | CC(=O)C1(c2ccccc2)CCN(CCC(NC(=O)c2cc(C(F)(F)F)cc(C(F)(F)F)c2)c2ccc(Cl)c(Cl)c2)CC1 (stereo not given) | -0.39%
13 | CN1CC=C(c2c[nH]c3ccc(Br)cc23)CC1 | 1.93%
14 | COc1ccc(CC(C)NCC(O)c2cccc(Br)c2)cc1 (stereo not given) | 10.3%
15 | FC(F)(F)c1ccc(NC(=S)N2CCC(CN3CCC(c4c[nH]c5ccccc45)CC3)CC2)cc1 | -0.87%
16 | O=C(/C=C/c1ccc(Cl)c(Cl)c1)N1CCC(CN2CCC(c3c[nH]c4cc5c(cc34)OCO5)CC2)CC1 | 5.54%
17 | O=C(NC1CCC(CN2CCC(c3c[nH]c4ccccc34)CC2)CC1)c1cn(Cc2ccccc2)c2ccccc12 (stereo not given) | 0.71%
18 | COc1ccc(CCNCc2ccc3nc(N)cc(C)c3c2)cc1 | -3.73%
19 | CC[C@H]1CN2CC[C@@H]1C[C@H]2[C@H](O)c1cc(N2CCCC(C)(C)C2)nc2ccc(OC)cc12 | 0.42%
20 | COC(=O)c1ccc(CC(C)NCC(O)c2cccc(I)c2)cc1 (stereo not given) | -0.53%

Row | SMILES | inhibition
21 | CC[C@H]1CN2CC[C@H]1C[C@H]2[C@H](O)c1cc(-c2ccc3ccccc3c2)nc2ccc(OC)cc12 | 10%
22 | CC(C)(C)c1ccc(Cn2nc(C(=O)N3CCN(C(=O)C4CCCO4)CC3)c3ccccc32)cc1 (stereo not given) | 0.73%
23 | CC(=O)C1(c2ccccc2)CCN(CCC2(c3ccc(Cl)c(Cl)c3)CN(C(=O)c3cccc(Cl)c3)CCO2)CC1 (stereo not given) | -0.25%
24 | CCN(CC)CCN1C(=O)C(O)(c2ccccc2Cl)c2c1cc(C#N)cc2C(F)(F)F (stereo not given) | 2.9%
25 | C/C=C1\CN2CC[C@H]1C[C@@H]2[C@@H](O)c1ccnc2ccc(O)cc12 | 2.02%
26 | C#CCN1CCC2=C(C1)c1c(O)cc(C(C)C(C)CCc3ccc(F)cc3)cc1OC2(C)C (stereo not given) | 0.45%
27 | CC[C@H]1CN2CC[C@@H]1C[C@H]2[C@H](O)c1cc(-c2ccccc2)nc2ccc(O)cc12 | 5.97%
28 | CC(=O)N(Cc1cccc(-c2cccc(CNCCc3ccccc3)c2)c1)C1CCN(Cc2ccccc2)CC1 | -0.27%
29 | Cc1[nH]c2ccc(O)cc2c1C1CCN(CC2CCN(C(=O)/C=C/c3ccc(Cl)c(Cl)c3)CC2)CC1 | 0.92%
30 | O=C(/C=C/c1ccc(Cl)c(Cl)c1)N(Cc1ccccc1)C1CCC(CN2CCC(c3c[nH]c4ccccc34)CC2)CC1 (stereo not given) | 4.82%
31 | O=[N+]([O-])c1ccc(Oc2c(Cl)cc(S(=O)(=O)N3CCC(CN4CCC(c5c[nH]c6ccccc56)CC4)CC3)cc2Cl)c(Cl)c1 | 1.89%
32 | CC[C@H]1CN2CC[C@H]1C[C@H]2[C@H](O)c1ccnc2ccc(C#N)cc12 | 0.59%
33 | CN(c1ccc(NC(=O)CCOc2ccccc2)cc1)C1CCN(Cc2cccc(O)c2)CC1 | 1.64%
34 | CN1C(=O)[C@H](NC(=O)[C@@H](Cc2ccccc2)NC(=S)Nc2ccccc2)N=C(c2ccccc2)c2ccccc21 | 1.25%
35 | Cc1ccc(C2(O)CC3CCC(C2)N3C)cc1 (stereo not given) | 2.44%
36 | CC(C)CCNC(=O)c1cc(C(=O)c2cc(F)ccc2O)cn(CCC(C)C)c1=O | 3.21%
37 | CC[C@H]1CN2CCc3cc(OC)c(OC)cc3[C@@H]2C[C@@H]1C[C@H]1NCCc2cc(OC)c(OC)cc21 | 96.8%
38 | O=C(Nc1cc(C(F)(F)F)cc(C(F)(F)F)c1)N1CCC(CN2CCC(c3c[nH]c4ccccc34)CC2)CC1 | 2.61%
39 | CC[C@H]1CN2CC[C@@H]1C[C@H]2[C@H](O)c1cc(-c2cccnc2)nc2ccc(OC)cc12 | 4.01%
40 | O=C(/C=C/c1ccc([N+](=O)[O-])cc1)NC1CCC(CN2CCC(c3c[nH]c4ccccc34)CC2)CC1 (stereo not given) | 2.8% and -1.4%

target: Hexose transporter 1 (Plasmodium falciparum) (UniProt O97467); assay: ST_JUDE_LEISH: Cytotoxicity at 2uM final concentration against transgenic Leishmania Mexicana promastigotes LmPfHT that are glucose transport deficient and complemented with the Plasmodium falciparum hexose transporter. Activity is measured by DNA content using SYBR green in vitro; format: functional

Row | SMILES | inhibition
41 | O=C(NC1CCC(CN2CCC(c3c[nH]c4ccccc34)CC2)CC1)c1ccc(-c2ccccc2[N+](=O)[O-])o1 (stereo not given) | 1.85%
42 | Cc1cc(O)cc2c(C3CCN(CC4CCC(NC(=O)/C=C/c5ccccc5Cl)CC4)CC3)c[nH]c12 (stereo not given) | 4.35%
43 | CC(Cc1ccc(NC(=O)CCCc2ccccc2)cc1)NCCc1cccc(Cl)c1 (stereo not given) | 0.72%
44 | OC(CNCc1ccccc1OC(F)F)c1cccc(C(F)(F)F)c1 (stereo not given) | 1.17%
45 | Cc1ccc(CC(C)NC[C@H](O)c2cccc(Cl)c2)cc1 (stereo not given in full) | 0.19% and 1.01%
46 | Cc1cc(C(=O)NC2CCN(CC3(c4ccc(Cl)cc4)CCC3)CC2)on1 | -0.05%
47 | O=C(C=C1c2ccccc2-c2ccccc21)NC1CCC(CN2CCC(c3c[nH]c4ccccc34)CC2)CC1 (stereo not given) | 0.36% and -1.31%
48 | CCC1=C[C@@H]2CN(C1)Cc1c([nH]c3ccccc13)[C@@](C(=O)OC)(c1cc3c(cc1OC)N(C)[C@H]1[C@@](O)(C(=O)OC)[C@H](O)[C@]4(CC)C=CCN5CC[C@]31[C@@H]54)C2 | 4.15%
49 | CCOC(C(=O)OCC1CCCN1C)(c1ccccc1)c1ccccc1 (stereo not given) | -0.09%
50 | CC(Cc1ccc(OCc2ccc(CCN(C)C)cc2)cc1)NCCc1cccc(Cl)c1 (stereo not given) | 0.77%
51 | COc1cccc(C=CC(=O)NC2CCC(CN3CCC(c4c[nH]c5ccccc45)CC3)CC2)c1OC (stereo not given) | 2.37%
52 | CC(=O)C1(c2ccccc2)CCN(CCC(NC(=O)c2cc(C(F)(F)F)cc(C(F)(F)F)c2)c2ccc(Cl)c(Cl)c2)CC1 (stereo not given) | 0.71%
53 | CN1CC=C(c2c[nH]c3ccc(Br)cc23)CC1 | 0.19%
54 | COc1ccc(CC(C)NCC(O)c2cccc(Br)c2)cc1 (stereo not given) | 8.65%
55 | FC(F)(F)c1ccc(NC(=S)N2CCC(CN3CCC(c4c[nH]c5ccccc45)CC3)CC2)cc1 | -0.06%
56 | O=C(/C=C/c1ccc(Cl)c(Cl)c1)N1CCC(CN2CCC(c3c[nH]c4cc5c(cc34)OCO5)CC2)CC1 | 4.93%
57 | O=C(NC1CCC(CN2CCC(c3c[nH]c4ccccc34)CC2)CC1)c1cn(Cc2ccccc2)c2ccccc12 (stereo not given) | 1.32%
58 | COc1ccc(CCNCc2ccc3nc(N)cc(C)c3c2)cc1 | -2.84%
59 | CC[C@H]1CN2CC[C@@H]1C[C@H]2[C@H](O)c1cc(N2CCCC(C)(C)C2)nc2ccc(OC)cc12 | -0.61%
60 | COC(=O)c1ccc(CC(C)NCC(O)c2cccc(I)c2)cc1 (stereo not given) | -1%

Row | SMILES | inhibition
61 | CC[C@H]1CN2CC[C@H]1C[C@H]2[C@H](O)c1cc(-c2ccc3ccccc3c2)nc2ccc(OC)cc12 | 4.9%
62 | CC(C)(C)c1ccc(Cn2nc(C(=O)N3CCN(C(=O)C4CCCO4)CC3)c3ccccc32)cc1 (stereo not given) | 0.1%
63 | CC(=O)C1(c2ccccc2)CCN(CCC2(c3ccc(Cl)c(Cl)c3)CN(C(=O)c3cccc(Cl)c3)CCO2)CC1 (stereo not given) | -2.92%
64 | CCN(CC)CCN1C(=O)C(O)(c2ccccc2Cl)c2c1cc(C#N)cc2C(F)(F)F (stereo not given) | 2.02%
65 | C/C=C1\CN2CC[C@H]1C[C@@H]2[C@@H](O)c1ccnc2ccc(O)cc12 | 1.55%
66 | C#CCN1CCC2=C(C1)c1c(O)cc(C(C)C(C)CCc3ccc(F)cc3)cc1OC2(C)C (stereo not given) | -1.07%
67 | CC[C@H]1CN2CC[C@@H]1C[C@H]2[C@H](O)c1cc(-c2ccccc2)nc2ccc(O)cc12 | 5.53%
68 | CC(=O)N(Cc1cccc(-c2cccc(CNCCc3ccccc3)c2)c1)C1CCN(Cc2ccccc2)CC1 | 1.94%
69 | Cc1[nH]c2ccc(O)cc2c1C1CCN(CC2CCN(C(=O)/C=C/c3ccc(Cl)c(Cl)c3)CC2)CC1 | 0.19%
70 | O=C(/C=C/c1ccc(Cl)c(Cl)c1)N(Cc1ccccc1)C1CCC(CN2CCC(c3c[nH]c4ccccc34)CC2)CC1 (stereo not given) | 2.84%
71 | O=[N+]([O-])c1ccc(Oc2c(Cl)cc(S(=O)(=O)N3CCC(CN4CCC(c5c[nH]c6ccccc56)CC4)CC3)cc2Cl)c(Cl)c1 | 0.25%
72 | CC[C@H]1CN2CC[C@H]1C[C@H]2[C@H](O)c1ccnc2ccc(C#N)cc12 | 1.86%
73 | CN(c1ccc(NC(=O)CCOc2ccccc2)cc1)C1CCN(Cc2cccc(O)c2)CC1 | -0.45%
74 | CN1C(=O)[C@H](NC(=O)[C@@H](Cc2ccccc2)NC(=S)Nc2ccccc2)N=C(c2ccccc2)c2ccccc21 | 0.57%
75 | Cc1ccc(C2(O)CC3CCC(C2)N3C)cc1 (stereo not given) | 2.72%
76 | CC(C)CCNC(=O)c1cc(C(=O)c2cc(F)ccc2O)cn(CCC(C)C)c1=O | 2.53%
77 | CC[C@H]1CN2CCc3cc(OC)c(OC)cc3[C@@H]2C[C@@H]1C[C@H]1NCCc2cc(OC)c(OC)cc21 | 94%
78 | O=C(Nc1cc(C(F)(F)F)cc(C(F)(F)F)c1)N1CCC(CN2CCC(c3c[nH]c4ccccc34)CC2)CC1 | 3.46%
79 | CC[C@H]1CN2CC[C@@H]1C[C@H]2[C@H](O)c1cc(-c2cccnc2)nc2ccc(OC)cc12 | 4.01%
80 | O=C(/C=C/c1ccc([N+](=O)[O-])cc1)NC1CCC(CN2CCC(c3c[nH]c4ccccc34)CC2)CC1 (stereo not given) | 1.89% and -2.18%
